Source: ChEMBL document CHEMBL3988442, “University of Dundee, Small-Polar-MMV Screening Library” (2021)
Among all 66,000 compounds or so, about 960 (1.5%) showed an effect of 50% or more. For the sample, strong results were picked, then their nearest neighbours and some compounds at random.

Tested on: Trypanosoma brucei
Test: Trypanosoma brucei 72 hour study
Type: functional, organism-based
Parameters: scale not given: in the data most compounds retested in dose-response had high values

Row | Compound | Percent Effect (30.3 µM, […]) [%] | Percent Effect (30 µM, 30.03 µM) [%]
1 | CCCNC(=O)c1nn(CC)cc1NC(=O)c1cn(C)nc1C | 26.24 | –
2 | CN1CC(C(=O)NCCc2ccn(-c3ccc(F)cc3)n2)CC1=O (configuration not stated) | -29.7 | –
3 | CCOCc1ccc(CNC2=NCCCN2)cc1.I | -5.411 | –
4 | CSc1ccc(-c2nc(CN3C[C@@H](C)NC[C@@H]3C)c(C)o2)cc1 | 65.6 | –
5 | Cc1c(C)n(-c2ccccn2)c2nc3c(c(N)c12)CCCC3 | – | 65.81
6 | CC1(C)CC(N(Cc2ccncc2)Cc2cccnc2)CC(C)(C)N1.O=C(O)CC(O)(CC(=O)O)C(=O)O | 3.133 | –
7 | C[C@@]1(O)CCN(Cc2cc[nH]n2)C[C@H]1Oc1cccc(F)c1 | 13.98 | –
8 | O=C(O)C(F)(F)F.O=C(c1ccccc1)N1C[C@H]2CCC[C@@]2(COCc2ccncc2)C1 | – | -75.85
9 | COc1cc([C@@H]2N[C@H](c3nccs3)Cc3ccsc32)cc(OC)c1OC | -6.656 | –
10 | CCCn1cc(S(=O)(=O)N[C@H]2CN(CCO)C[C@@H]2C2CC2)cn1 | – | -20.35
11 | CN1CCO[C@@H]2CN(C(=O)NCc3ccccc3)CC[C@@H]2C1.O=C(O)C(F)(F)F | -54.53 | –
12 | CCn1ncc(-c2cc(C(F)F)nc3sc(C(N)=O)c(N)c23)c1C | – | 26.92
13 | O=C(O)C(F)(F)F.OCCN1CCOC2(CCCN(c3cccc(F)c3)C2)C1 (configuration not stated) | – | 21.19
14 | Cc1ccc(N2Cc3nc(=O)n(C(C)C)n3C2=O)cc1 | – | -28.54
15 | O=C(O)C(F)(F)F.O=C(c1cscn1)N1CCCC2(CCN2Cc2cccc(F)c2)C1 (configuration not stated) | 27.36 | –
16 | CN(C)Cc1cn2c(n1)CN(C(=O)Cc1ccsc1)CC2.O=C(O)C(F)(F)F | – | -42.4
17 | Cc1cccc(C2(O)CCN(Cc3ccccc3N3CCCC3)CC2)c1 | 93.6 | –
18 | CS(=O)(=O)NCC1CCCN(C(=O)c2cc3ccccc3o2)C1 (configuration not stated) | 1.962 | –
19 | Cc1nn(C)c2ncnc(N3CCCC(C)(O)C3)c12 (configuration not stated) | – | 2.016
20 | COc1cccc(-c2noc(C3CCN(Cc4cn(C)nc4C)C3)n2)c1 (configuration not stated) | – | 63.09
21 | COc1cccc([C@@H]2N[C@H](c3nccs3)Cc3ccsc32)c1OC | 100.1 | –
22 | COCCNC(=O)N1CCCC1COc1ccccc1 (configuration not stated) | -9.999 | –
23 | c1cc(N2CCC(CN3CCOCC3)CC2)c2sccc2n1 | – | -9.098
24 | O=C1CC(N(C(=O)Cc2csc(-c3ccccc3)n2)C2CC2)C(=O)N1 (configuration not stated) | – | 106

Row | Compound | Percent Effect (30.3 µM, […]) [%] | Percent Effect (30 µM, 30.03 µM) [%]
25 | CCN(Cc1ccco1)C(=O)c1cc(OC)c2c(c1)OCCO2 | – | 34.74
26 | Cc1ncc(CN2CCCC2)c2cc(C(=O)c3ccc(Br)cc3)oc12.Cl | – | -13.22
27 | Cc1occc1C(=O)N1CCC2(CC1)CC(OCc1ccccn1)CO2.O=C(O)C(F)(F)F (configuration not stated) | -782.3 | –
28 | Cc1ccc2c(n1)N(CCN(C)C)CCN(C(=O)c1ccc[nH]1)C2.O=C(O)C(F)(F)F.O=C(O)C(F)(F)F | – | 4.99
29 | COc1ccc(CN2CCn3c(CO)nnc3C2)cc1CN1CCCC1.O=C(O)CC(O)(CC(=O)O)C(=O)O | -29.63 | –
30 | O=C(c1cc(=O)n(-c2ccccc2)[nH]1)N1CCOC(C(F)(F)F)C1 (configuration not stated) | – | 25.14
31 | Cn1ccc2c(C(=O)N3CCC(C(N)=O)CC3)cccc21 | – | 51.42
32 | COc1ccnc(NC(=O)c2ccsc2)c1 | – | 14.39
33 | Cc1nc(C)n(CC2CCCN(Cc3nnc(C(C)(C)C)o3)C2)n1 (configuration not stated) | – | 14.46
34 | CCCn1cc(-c2cc(-c3cnc(OC)nc3)c(C#N)c(N)n2)c(C)n1 | – | 73.84
35 | COC1CCN(C(=O)Cc2csc(-c3ccccc3)n2)CC1 | 99.67 | –
36 | O[C@@H]1CN(CC2=Cc3cc(Cl)ccc3OC2)CC[C@H]1N1CCCCCC1 | 78.41 | –
37 | COc1cc(C(=O)N2CCCC(c3cc(C)[nH]n3)C2)cc(OC)c1C (configuration not stated) | -7.766 | –
38 | CCOCC(=O)N1C[C@@H]2COC[C@]2(c2nc(C)no2)C1 | -76.29 | –
39 | Cn1cc(C(=O)N2C[C@H]3C[C@H](Oc4ccccc4)C[C@H]3C2)cn1 | 8.793 | –
40 | O=C(COCC(F)(F)F)NS(=O)(=O)c1ccc2c(c1)OCCCO2 | -2.455 | –
41 | Cc1ccc(-n2cc(CN3CCOCC3)c(-c3cccc(C)c3)n2)cc1 | 3.807 | –
42 | O=C(O)C(F)(F)F.c1cnc(NC2COC3(CCN(Cc4nccs4)CC3)C2)cn1 (configuration not stated) | -510.2 | –
43 | CCC1CCCCN1CCNC(=O)N1CCN(Cc2ccon2)CC1 (configuration not stated) | – | 20.59
44 | O=C(O)C(F)(F)F.O=C(O)C(F)(F)F.c1cnc(N2C[C@H]3CCN(CCN4CCCC4)C[C@H]3C2)cn1 | 4.729 | –
45 | COc1ccc(CN(Cc2c[nH]cn2)CC2CCCO2)c(OC)c1.O=C(O)CC(O)(CC(=O)O)C(=O)O (configuration not stated) | 4.059 | –
46 | CC(C)c1cc(C2CCN(C(=O)Cn3cnc4ccccc43)CC2)[nH]n1 | – | -44.45
47 | CCCN(C(=O)c1cnccn1)c1nc2c(s1)CCc1c-2cnn1C | 47.96 | –
